According to PubChem BioAssay (NCI):
About 83,000 compounds went through this panel and 20% of them were active in at least one assay; those are over-represented in the sample as a whole.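 Each cell line was grown in a 96-well plate and treated with one concentration of compound for 48 hours. Values below 10 were considered active.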 Calls of active or inactive are those of the source.

Key:
Assay in all cases: NCI-60 one-dose screen, 48 h (100 = growth as untreated, 0 = no growth, -100 = all killed)
Settings in all cases: 10 µM unless noted
DU-145 prostate = tested on: DU-145 prostate
K-562 leukemia = tested on: K-562 leukemia
MALME-3M melanoma = tested on: MALME-3M melanoma
MDA-MB-231 breast = tested on: MDA-MB-231 breast
RXF 393 renal = tested on: RXF 393 renal
SF-268 CNS = tested on: SF-268 CNS
SF-295 CNS = tested on: SF-295 CNS
SF-539 CNS = tested on: SF-539 CNS
UACC-257 melanoma = tested on: UACC-257 melanoma
M14 melanoma = tested on: M14 melanoma
HCT-15 colon = tested on: HCT-15 colon
HT29 colon = tested on: HT29 colon
SNB-75 CNS = tested on: SNB-75 CNS
SNB-19 CNS = tested on: SNB-19 CNS
U251 CNS = tested on: U251 CNS
PC-3 prostate = tested on: PC-3 prostate
UACC-62 melanoma = tested on: UACC-62 melanoma
LOX IMVI melanoma = tested on: LOX IMVI melanoma
SK-MEL-28 melanoma = tested on: SK-MEL-28 melanoma
SK-MEL-5 melanoma = tested on: SK-MEL-5 melanoma

Measured: growth

CCN=c1sc2c(n1NC(=O)c1cc3ccc1CCc1ccc(cc1)CC3)C(=O)c1ccccc1C2=O
active: DU-145 prostate -91.4% | K-562 leukemia -28.5% | MALME-3M melanoma -87.4% | MDA-MB-231 breast -7.49% | RXF 393 renal -87.2% | SF-268 CNS -10.6% | SF-539 CNS -94.4% | UACC-257 melanoma -90.5% | M14 melanoma -93.5% | HCT-15 colon -68.1% | SNB-75 CNS -98.2% | SNB-19 CNS -74.3% | U251 CNS -81.5% | PC-3 prostate -2.79% | UACC-62 melanoma -54% | LOX IMVI melanoma -83.9% | SK-MEL-28 melanoma -81.2%
inactive: SF-295 CNS 31% | HT29 colon 49%

Cc1ccc(-c2nnc(SCc3nc(N)nc(Nc4ccccc4F)n3)n2-c2ccccc2)cc1
inactive: DU-145 prostate 102% | K-562 leukemia 89.9% | MALME-3M melanoma 117% | MDA-MB-231 breast 91.9% | RXF 393 renal 80.7% | SF-268 CNS 97.3% | SF-295 CNS 94.3% | SF-539 CNS 97% | UACC-257 melanoma 99.3% | M14 melanoma 103% | HCT-15 colon 91.3% | HT29 colon 98.5% | SNB-75 CNS 102% | SNB-19 CNS 91.8% | U251 CNS 92.8% | SK-MEL-5 melanoma 91.5% | UACC-62 melanoma 86% | LOX IMVI melanoma 100% | SK-MEL-28 melanoma 97.5%

COC(=O)c1ccc(-n2cc(CCCOS(=O)(=O)c3ccc(F)cc3)nn2)cc1
inactive: DU-145 prostate 107% | K-562 leukemia 95.5% | MALME-3M melanoma 98.6% | MDA-MB-231 breast 106% | RXF 393 renal 105% | SF-268 CNS 98.6% | SF-295 CNS 102% | SF-539 CNS 96.7% | UACC-257 melanoma 97.2% | M14 melanoma 104% | HCT-15 colon 98.1% | HT29 colon 101% | SNB-75 CNS 94.5% | SNB-19 CNS 93.9% | U251 CNS 96.7% | SK-MEL-5 melanoma 103% | UACC-62 melanoma 92.5% | LOX IMVI melanoma 98.4% | SK-MEL-28 melanoma 101%

O=C(/C=C/c1ccco1)c1ccc(Nc2ccnc3cc(Cl)ccc23)cc1
active: RXF 393 renal -28.3%
inactive: DU-145 prostate 90.8% | K-562 leukemia 51.2% | MALME-3M melanoma 110% | MDA-MB-231 breast 70.2% | SF-268 CNS 105% | SF-295 CNS 72.5% | SF-539 CNS 92.1% | UACC-257 melanoma 97.8% | M14 melanoma 83.3% | HCT-15 colon 59.7% | HT29 colon 23.4% | SNB-75 CNS 105% | SNB-19 CNS 95.1% | U251 CNS 56.5% | SK-MEL-5 melanoma 68.8% | UACC-62 melanoma 108% | LOX IMVI melanoma 76.6% | SK-MEL-28 melanoma 103%

CC(C)(C)n1cc(-c2ccnc(NCCNS(=O)(=O)c3ccc(Br)cc3)c2)c(-c2cccc(O)c2)n1
inactive: DU-145 prostate 49.8% | MALME-3M melanoma 20.1% | MDA-MB-231 breast 38.2% | RXF 393 renal 26.3% | SF-268 CNS 33.1% | SF-295 CNS 31.8% | SF-539 CNS 46.5% | UACC-257 melanoma 36% | M14 melanoma 21.9% | SNB-75 CNS 19.4% | SNB-19 CNS 52.3% | U251 CNS 21.7% | PC-3 prostate 25.4% | UACC-62 melanoma 49.6% | LOX IMVI melanoma 12.7% | SK-MEL-28 melanoma 38.5%
active: K-562 leukemia 6.18% | HCT-15 colon -0.0275% | HT29 colon -11%

CN1CCN(CCCNC(=O)c2c3c(n4ccccc24)C(=O)c2ncccc2C3=O)CC1
active: K-562 leukemia -1.31% | MALME-3M melanoma -91.2% | MDA-MB-231 breast 0.342% | SF-268 CNS 9.37% | SF-539 CNS -4.38% | UACC-257 melanoma -55.8% | M14 melanoma -53.9% | HCT-15 colon 4.07% | HT29 colon 0.534% | SNB-75 CNS -4.64% | SNB-19 CNS -4.84% | U251 CNS -15.7% | SK-MEL-5 melanoma -96% | UACC-62 melanoma -23.7% | LOX IMVI melanoma -31.7%
inactive: DU-145 prostate 17.8% | RXF 393 renal 21.1% | SF-295 CNS 28.4% | SK-MEL-28 melanoma 61.5%

COC(=O)c1nc(-c2ccccc2)oc1S(=O)(=O)N1CCN(c2ccc(OC)cc2)CC1
inactive: DU-145 prostate 86.5% | K-562 leukemia 20.4% | MALME-3M melanoma 77.4% | MDA-MB-231 breast 75.7% | RXF 393 renal 84.9% | SF-268 CNS 93.8% | SF-295 CNS 103% | SF-539 CNS 94.1% | UACC-257 melanoma 83.4% | M14 melanoma 54.2% | HCT-15 colon 42.8% | HT29 colon 43.8% | SNB-75 CNS 101% | SNB-19 CNS 97.8% | U251 CNS 90.8% | SK-MEL-5 melanoma 90.8% | UACC-62 melanoma 86.8% | LOX IMVI melanoma 62.9% | SK-MEL-28 melanoma 88.3%

CC1=NN(c2cccc(Cl)c2)C(=O)/C1=C\C=C\c1ccccc1
inactive: DU-145 prostate 112% | K-562 leukemia 76.9% | MALME-3M melanoma 116% | MDA-MB-231 breast 13.7% | SF-268 CNS 75.5% | SF-295 CNS 101% | SF-539 CNS 21.6% | UACC-257 melanoma 63.3% | M14 melanoma 14.4% | SNB-75 CNS 50.9% | SNB-19 CNS 37.5% | UACC-62 melanoma 28.2%
active: RXF 393 renal -87.7% | HCT-15 colon 5% | HT29 colon -29.5% | U251 CNS -57.4% | SK-MEL-5 melanoma 5.05% | LOX IMVI melanoma -87.9% | SK-MEL-28 melanoma -69.7%
